PubChem BioAssay (NCI)
Compounds without any hit were thinned out: in the full panel of roughly 83,000, 20% have a hit.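 Assay: single dose, 48 h. Readout: percent growth (0 = no net growth; negative = cell death). Active: <10.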 Values without a mark were called inactive. Calls of active or inactive are those of the source.

What was measured:
Assay in all cases: NCI-60 one-dose screen, 48 h (100 = growth as untreated, 0 = no growth, -100 = all killed)
Conditions in all cases: 10 µM unless noted
NCI-H23 lung = system: NCI-H23 lung
NCI-H226 lung = system: NCI-H226 lung
NCI-H322M lung = system: NCI-H322M lung
HOP-62 NSCLC = system: HOP-62 NSCLC
NCI-H460 lung = system: NCI-H460 lung
NCI-H522 lung = system: NCI-H522 lung
A549/ATCC NSCLC = system: A549/ATCC NSCLC
786-0 renal = system: 786-0 renal
DU-145 prostate = system: DU-145 prostate
K-562 leukemia = system: K-562 leukemia
MALME-3M melanoma = system: MALME-3M melanoma
MDA-MB-231 breast = system: MDA-MB-231 breast
RXF 393 renal = system: RXF 393 renal
SF-268 CNS = system: SF-268 CNS
SF-295 CNS = system: SF-295 CNS
SF-539 CNS = system: SF-539 CNS
UACC-257 melanoma = system: UACC-257 melanoma
M14 melanoma = system: M14 melanoma
HCT-15 colon = system: HCT-15 colon
COLO 205 colon = system: COLO 205 colon

Structure (SMILES): N#Cc1c(N2CCOCC2)nc2sc3cc(Cl)ccc3n2c1=N
- growth (NCI-H23 lung): 88.2%
- growth (NCI-H226 lung): 88.3%
- growth (NCI-H322M lung): 117%
- growth (HOP-62 NSCLC): 90.2%
- growth (NCI-H460 lung): 91.4%
- growth (NCI-H522 lung): 93.7%
- growth (A549/ATCC NSCLC): 102%
- growth (786-0 renal): 95.3%
- growth (DU-145 prostate): 110%
- growth (K-562 leukemia): 106%
- growth (MALME-3M melanoma): 117%
- growth (MDA-MB-231 breast): 75.9%
- growth (RXF 393 renal): 72.7%
- growth (SF-268 CNS): 94.4%
- growth (SF-295 CNS): 118%
- growth (SF-539 CNS): 97.3%
- growth (UACC-257 melanoma): 103%
- growth (M14 melanoma): 111%
- growth (HCT-15 colon): 102%

Structure (SMILES): Cc1nn(-c2ccccc2)c(Cl)c1C(CC(=O)c1ccc(Cl)cc1)CC(=O)c1ccc(Cl)cc1
- growth (NCI-H23 lung): 87.2%
- growth (NCI-H226 lung): 88.6%
- growth (NCI-H322M lung): 99%
- growth (HOP-62 NSCLC): 97.8%
- growth (NCI-H460 lung): 90.1%
- growth (NCI-H522 lung): 71.6%
- growth (A549/ATCC NSCLC): 84.3%
- growth (786-0 renal): 81.8%
- growth (COLO 205 colon): 98.5%
- growth (DU-145 prostate): 103%
- growth (MALME-3M melanoma): 94.7%
- growth (MDA-MB-231 breast): 80.5%
- growth (RXF 393 renal): 92.2%
- growth (SF-268 CNS): 91.3%
- growth (SF-295 CNS): 92.4%
- growth (UACC-257 melanoma): 100%
- growth (M14 melanoma): 83.9%
- growth (HCT-15 colon): 86.6%

Structure (SMILES): COc1ccc(-c2nc3sccn3c2-c2ccnc(S(C)(=O)=O)n2)cc1
- growth (NCI-H23 lung): 100%
- growth (NCI-H226 lung): 90.4%
- growth (NCI-H322M lung): 55.4%
- growth (HOP-62 NSCLC): 78.7%
- growth (NCI-H460 lung): 88.9%
- growth (NCI-H522 lung): 26.7%
- growth (A549/ATCC NSCLC): 105%
- growth (786-0 renal): 99.1%
- growth (COLO 205 colon): 84.2%
- growth (DU-145 prostate): 56.7%
- growth (MALME-3M melanoma): 75.1%
- growth (MDA-MB-231 breast): 84.3%
- growth (RXF 393 renal): 97.5%
- growth (SF-268 CNS): 95%
- growth (SF-295 CNS): 74.9%
- growth (SF-539 CNS): 109%
- growth (UACC-257 melanoma): 111%
- growth (M14 melanoma): 102%
- growth (HCT-15 colon): 84.3%

Structure (SMILES): Cn1[nH]cc(/C=N/C(N)=O)c1=O
- growth (NCI-H23 lung): 104%
- growth (NCI-H226 lung): 111%
- growth (NCI-H322M lung): 124%
- growth (HOP-62 NSCLC): 111%
- growth (NCI-H460 lung): 109%
- growth (NCI-H522 lung): 121%
- growth (A549/ATCC NSCLC): 106%
- growth (786-0 renal): 99.8%
- growth (COLO 205 colon): 110%
- growth (K-562 leukemia): 103%
- growth (MALME-3M melanoma): 121%
- growth (MDA-MB-231 breast): 101%
- growth (SF-295 CNS): 115%
- growth (SF-539 CNS): 113%
- growth (UACC-257 melanoma): 119%
- growth (M14 melanoma): 107%

Structure (SMILES): Cc1c(C(N)=O)sc2c1c(=O)n(Cc1ccccc1)c1nnc(SCC(=O)Nc3ccc(Cl)cc3)n21
- growth (NCI-H23 lung): 57.7%
- growth (NCI-H226 lung): 9.97% (active)
- growth (NCI-H322M lung): 28.9%
- growth (HOP-62 NSCLC): -6.06% (active)
- growth (NCI-H460 lung): -12.3% (active)
- growth (NCI-H522 lung): 17.2%
- growth (A549/ATCC NSCLC): 20.7%
- growth (786-0 renal): -41.2% (active)
- growth (COLO 205 colon): 50.7%
- growth (DU-145 prostate): 39.5%
- growth (MALME-3M melanoma): 15.8%
- growth (MDA-MB-231 breast): -6.85% (active)
- growth (RXF 393 renal): 38%
- growth (SF-268 CNS): 60.1%
- growth (SF-295 CNS): 49.4%
- growth (UACC-257 melanoma): 35.3%
- growth (M14 melanoma): 40.5%
- growth (HCT-15 colon): 82.5%

Structure (SMILES): O=C(CSc1nc2c(n1Nc1ccccc1)-c1ccccc1SC2)Nc1nc(-c2ccc(Cl)cc2)cs1
- growth (NCI-H23 lung): 53%
- growth (NCI-H226 lung): 92%
- growth (NCI-H322M lung): 91.1%
- growth (HOP-62 NSCLC): 62.3%
- growth (NCI-H460 lung): 77%
- growth (NCI-H522 lung): 65.2%
- growth (A549/ATCC NSCLC): 25.7%
- growth (786-0 renal): 71.5%
- growth (DU-145 prostate): 73.5%
- growth (K-562 leukemia): 78%
- growth (MALME-3M melanoma): 64.2%
- growth (MDA-MB-231 breast): 75.1%
- growth (RXF 393 renal): 98.8%
- growth (SF-268 CNS): 47.2%
- growth (SF-295 CNS): 45.3%
- growth (SF-539 CNS): 70.2%
- growth (UACC-257 melanoma): 89.5%
- growth (M14 melanoma): 59.9%
- growth (HCT-15 colon): 77.4%

Structure (SMILES): c1ccc(-c2nn[nH]n2)c(-c2ccc(CN3CCN(c4nsc5ccccc45)CC3)cc2)c1
- growth (NCI-H23 lung): 85.7%
- growth (NCI-H226 lung): 105%
- growth (NCI-H322M lung): 96.7%
- growth (HOP-62 NSCLC): 110%
- growth (NCI-H460 lung): 98.4%
- growth (NCI-H522 lung): 69%
- growth (A549/ATCC NSCLC): 98.6%
- growth (786-0 renal): 110%
- growth (COLO 205 colon): 114%
- growth (DU-145 prostate): 97.5%
- growth (MALME-3M melanoma): 108%
- growth (MDA-MB-231 breast): 88.6%
- growth (RXF 393 renal): 113%
- growth (SF-268 CNS): 98.3%
- growth (SF-295 CNS): 94.1%
- growth (UACC-257 melanoma): 99.8%
- growth (M14 melanoma): 108%
- growth (HCT-15 colon): 82.9%

Structure (SMILES): Cc1ccccc1-c1cc(Cc2ccccc2O)c(=O)[nH]n1
- growth (NCI-H23 lung): 103%
- growth (NCI-H226 lung): 85.8%
- growth (NCI-H322M lung): 115%
- growth (HOP-62 NSCLC): 108%
- growth (NCI-H460 lung): 115%
- growth (NCI-H522 lung): 93.3%
- growth (A549/ATCC NSCLC): 107%
- growth (786-0 renal): 98.9%
- growth (DU-145 prostate): 125%
- growth (K-562 leukemia): 91.7%
- growth (MALME-3M melanoma): 151%
- growth (MDA-MB-231 breast): 90.7%
- growth (RXF 393 renal): 140%
- growth (SF-268 CNS): 85.1%
- growth (SF-295 CNS): 113%
- growth (SF-539 CNS): 107%
- growth (UACC-257 melanoma): 122%
- growth (M14 melanoma): 120%
- growth (HCT-15 colon): 107%
